# Results from PubChem BioAssay (NCATS).
# Results filed as inconclusive are left out. This is one part of the list. The source made the active and inactive calls. Unless noted, calls come from the whole dose curve; as a rule, active = well fitted curve in the direction sought with a large enough effect; inconclusive = small, poorly fitted or top-dose-only effect, or another doubt; inactive = no such curve, though single readings can be large; an effect the other way counts as inactive or inconclusive.
# How the values were obtained:
# [1] = target: Ubiquitin carboxyl-terminal hydrolase 2 (Homo sapiens) (UniProt O75604); assay: qHTS for Inhibitors of Ubiquitin-specific Protease USP2a Using CHOP2 as the Reporter: K484 Substrate (AID 652173);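 note: cleavage of internally quenched K48 di-ubiquitin substrate measured as rising fluorescence over time; potency is the fitted concentration of half-maximal effect; nearly all actives have a fitted effect of over 70% in size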
# Sequence of Ubiquitin carboxyl-terminal hydrolase 2 (Homo sapiens) (O75604 whole entry, looked up): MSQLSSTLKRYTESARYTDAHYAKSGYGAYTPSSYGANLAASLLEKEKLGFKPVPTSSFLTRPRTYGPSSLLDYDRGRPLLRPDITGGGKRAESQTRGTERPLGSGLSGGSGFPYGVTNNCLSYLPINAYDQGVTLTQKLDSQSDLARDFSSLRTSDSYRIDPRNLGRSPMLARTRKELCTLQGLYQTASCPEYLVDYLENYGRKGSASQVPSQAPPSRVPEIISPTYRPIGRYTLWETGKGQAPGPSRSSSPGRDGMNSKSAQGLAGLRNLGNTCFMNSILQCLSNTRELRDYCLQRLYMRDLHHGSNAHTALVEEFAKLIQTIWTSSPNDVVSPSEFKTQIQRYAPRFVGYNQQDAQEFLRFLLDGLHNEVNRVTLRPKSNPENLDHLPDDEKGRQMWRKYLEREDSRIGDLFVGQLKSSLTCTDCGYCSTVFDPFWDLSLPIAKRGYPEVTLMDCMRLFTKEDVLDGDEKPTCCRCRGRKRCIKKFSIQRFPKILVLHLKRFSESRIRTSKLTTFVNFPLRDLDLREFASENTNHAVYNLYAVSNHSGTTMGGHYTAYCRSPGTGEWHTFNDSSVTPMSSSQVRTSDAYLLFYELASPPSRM
# How it was run: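 Kinetic fluorescence (Ex 525/Em 598) tracked cleavage of an internally quenched K48 di-ubiquitin substrate, added as a 100 nM solution. The enzyme was added as a 5 nM USP2 solution before compound pinning, with no-enzyme controls. Buffer: Tris pH 8, beta-mercaptoethanol, CHAPS.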
# [2] = target: Calcium and integrin-binding protein 1 (Homo sapiens) (UniProt Q99828); assay: Primary qHTS for Identification of Calcium Integrin Binding Protein 1 (CIB1) Competitor (AID 1508620);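 note: GST tagged CIB1 binding a fluorescein labelled alphaIIb integrin peptide tracer; top concentration of the series differs between compounds; % is set by controls: 0 for no effect and ±100 for the full control effect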
# Sequence of Calcium and integrin-binding protein 1 (Homo sapiens) (Q99828 whole entry, looked up): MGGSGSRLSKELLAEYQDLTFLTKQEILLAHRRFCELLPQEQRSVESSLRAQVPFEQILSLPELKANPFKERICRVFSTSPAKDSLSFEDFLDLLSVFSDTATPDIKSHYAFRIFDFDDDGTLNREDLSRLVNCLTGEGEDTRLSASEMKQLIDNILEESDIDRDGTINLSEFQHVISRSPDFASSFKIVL
# How it was run: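 Fluorescence polarization competition: CIB1-GST (1 uM final) preincubated with compound 15 min at room temperature, then FITC-labeled alphaIIb peptide (100 nM final) added for another 15 min. Polarization read at Ex 480/Em 540.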
# [3] = target: Cytochrome P450 3A4 (Homo sapiens) (UniProt P08684); assay: qHTS Assay for Inhibitors and Substrates of Cytochrome P450 3A4 (AID 884); note: nearly all actives have a fitted effect of over 50% in size; note: potency is the fitted concentration of half-maximal effect
# Sequence of Cytochrome P450 3A4 (Homo sapiens) (P08684 whole entry, looked up): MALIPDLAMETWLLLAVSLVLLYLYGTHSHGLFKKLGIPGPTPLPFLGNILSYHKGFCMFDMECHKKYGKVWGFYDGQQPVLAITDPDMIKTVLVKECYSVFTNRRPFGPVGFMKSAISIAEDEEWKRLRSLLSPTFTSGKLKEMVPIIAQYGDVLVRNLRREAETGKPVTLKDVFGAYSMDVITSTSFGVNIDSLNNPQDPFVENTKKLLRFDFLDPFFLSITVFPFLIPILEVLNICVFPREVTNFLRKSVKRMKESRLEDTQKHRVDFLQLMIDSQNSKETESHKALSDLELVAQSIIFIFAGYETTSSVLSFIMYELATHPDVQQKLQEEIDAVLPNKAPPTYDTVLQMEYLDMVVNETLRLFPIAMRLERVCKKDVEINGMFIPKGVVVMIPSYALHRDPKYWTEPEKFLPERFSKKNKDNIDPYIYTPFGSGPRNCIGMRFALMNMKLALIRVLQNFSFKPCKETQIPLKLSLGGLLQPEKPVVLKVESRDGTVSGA
# How it was run: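 Luminescent readout of luciferin produced by CYP3A4 (20 nM) dealkylation of Luciferin-PPXE, 25 uM (its KM). NADPH-driven reaction ran 60 min at RT after 10 min compound preincubation; data scaled to 57 uM ketoconazole as 100% inhibition.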
# [4] = qHTS profiling for inhibitors of Plasmodium falciparum (3D7) proliferation (AID 743322);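 note: infected erythrocytes exposed to compound for 72 h before lysis; 100% = DMSO vehicle wells and 0% = 0.29 µM artemisinin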; details: P. falciparum 3D7 proliferation; at 28.7 µM (top of the series)
# How it was run: (§1)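 Parasite DNA was quantified by SYBR Green I fluorescence (ex 485, em 535 nm) after overnight lysis in saponin/Triton buffer at room temperature. Cultures at 0.3% parasitemia and 2.5% hematocrit were first exposed to compound for 72 h at 37 C; signals were normalised to artemisinin (0.29 uM) and vehicle wells.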
# [5] = qHTS profiling for inhibitors of Plasmodium falciparum (DD2) proliferation (AID 743323; call rule not given here); details: lower = more inhibition; at 28.7 µM (top of the series)
# How it was run: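 1536-well qHTS; infected RBCs 0.3% parasitemia/2.5% Hct final; cpd 72 h 37 C 5% CO2; lysis buffer + SYBR Green I, o/n RT dark; FI 485/535; norm. to 0.29 uM artemisinin and DMSO, plate-stack corrected.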
# [6] = qHTS profiling for inhibitors of Plasmodium falciparum (HB3) proliferation (AID 743324); details: Plasmodium falciparum HB3 blood-stage proliferation; at 28.7 µM (top of the series);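 note: 100% = DMSO vehicle wells and 0% = artemisinin-treated control wells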
# How it was run: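 SYBR Green fluorescence (485 ex/535 em) of lysed cultures, incubated overnight at room temperature in the dark, quantifies parasite DNA. Infected erythrocytes at 0.3% parasitemia and 2.5% hematocrit were exposed 72 h; values normalized to DMSO and 0.29 uM artemisinin controls.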
# [7] = Counterscreen qHTS for small molecule stabilizers of the endoplasmic reticulum resident proteome: GLuc-NoTag assay (AID 1508627); note: potency is the fitted concentration of half-maximal effect
# How it was run: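 Secreted GLuc lacking the SERCaMP modification is measured in SH-SY5Y cells exposed to compound for 19 h and then to thapsigargin (100 nM, 4 h) to deplete ER calcium; hits retested at 11 concentrations, up to 76.6 uM.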
# [8] = Confirmatory qHTS for small molecule stabilizers of the endoplasmic reticulum resident proteome: Secreted ER Calcium Modulated Protein (SERCaMP) assay (AID 1508628); note: % is set by controls: 0 for no effect and ±100 for the full control effect; nearly all actives have a fitted effect of over 40% in size
# How it was run: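 Reporter secretion upon ER calcium depletion (100 nM thapsigargin, 4 h, 37C) is measured as medium luminescence with coelenterazine, after 16 h compound pretreatment of SH-SY5Y-GLuc-SERCaMP cells; primary at three concentrations up to 38.3 uM, follow-up at 11 (up to 76.6 uM).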
# [9] = target: Cytochrome P450 3A4 (Homo sapiens) (UniProt P08684); assay: qHTS Assay for Activators of Cytochrome P450 3A4 (AID 885); note: nearly all actives have a fitted effect of over 65% in size
# How it was run: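 Activators are scored by enhanced luminescence from CYP3A4 conversion of luciferin-PPXE (25uM, equal to KM) to luciferin, after 60 min at RT with an NADPH-regenerating system.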
# [10] = Cell Viability qHTS for small molecule stabilizers of the endoplasmic reticulum resident proteome (AID 1508629); details: cell viability counter-screen, 100 nM thapsigargin for final 4 h;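 note: human SH-SY5Y neuroblastoma cells carrying the GLuc-SERCaMP reporter; compound exposure about 46 h in total before the viability read; % is set by controls: 0 for no effect and ±100 for the full control effect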
# [11] = qHTS profiling of the MIPE4 collection as inhibitors of Plasmodium falciparum (3D7) proliferation (AID 743344; call rule not given here;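 note: scaled between DMSO vehicle wells and 0.29 µM artemisinin as full inhibition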); details: P. falciparum 3D7 in erythrocytes, SYBR Green DNA fluorescence, 72 h; at 28.5 µM (top of the series)
# How it was run: as §1
# [12] = qHTS profiling of the MIPE4 collection as inhibitors of Plasmodium falciparum (DD2) proliferation (AID 743345; call rule not given here); details: P. falciparum Dd2 in erythrocytes, SYBR Green DNA, 72 h; at 28.5 µM (top of the series)
# How it was run: as §1
# [13] = qHTS profiling of the MIPE4 collection as inhibitors of Plasmodium falciparum (DD2) proliferation (Rep 2) (AID 743346; call rule not given here); details: P. falciparum Dd2 in erythrocytes, SYBR Green DNA, 72 h; at 28.5 µM (top of the series)
# How it was run: as §1
# [14] = qHTS profiling of the MIPE4 collection as inhibitors of Plasmodium falciparum (HB3) proliferation (AID 743347; call rule not given here;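 note: plate controls were DMSO vehicle wells for no effect and artemisinin wells for full effect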); details: P. falciparum HB3 in erythrocytes, SYBR Green DNA, 72 h; at 28.5 µM (top of the series)
# How it was run: as §1
# [15] = target: DNA polymerase kappa (Homo sapiens) (UniProt Q9UBT6); assay: qHTS for Inhibitors of Polymerase Kappa: Confirmatory Assay for Cherry-picked Compounds (AID 720501); details: purified Pol-kappa, fluorescent strand-displacement substrate; note: potency is the fitted concentration of half-maximal effect
# Sequence of DNA polymerase kappa (Homo sapiens) (Q9UBT6 whole entry, looked up): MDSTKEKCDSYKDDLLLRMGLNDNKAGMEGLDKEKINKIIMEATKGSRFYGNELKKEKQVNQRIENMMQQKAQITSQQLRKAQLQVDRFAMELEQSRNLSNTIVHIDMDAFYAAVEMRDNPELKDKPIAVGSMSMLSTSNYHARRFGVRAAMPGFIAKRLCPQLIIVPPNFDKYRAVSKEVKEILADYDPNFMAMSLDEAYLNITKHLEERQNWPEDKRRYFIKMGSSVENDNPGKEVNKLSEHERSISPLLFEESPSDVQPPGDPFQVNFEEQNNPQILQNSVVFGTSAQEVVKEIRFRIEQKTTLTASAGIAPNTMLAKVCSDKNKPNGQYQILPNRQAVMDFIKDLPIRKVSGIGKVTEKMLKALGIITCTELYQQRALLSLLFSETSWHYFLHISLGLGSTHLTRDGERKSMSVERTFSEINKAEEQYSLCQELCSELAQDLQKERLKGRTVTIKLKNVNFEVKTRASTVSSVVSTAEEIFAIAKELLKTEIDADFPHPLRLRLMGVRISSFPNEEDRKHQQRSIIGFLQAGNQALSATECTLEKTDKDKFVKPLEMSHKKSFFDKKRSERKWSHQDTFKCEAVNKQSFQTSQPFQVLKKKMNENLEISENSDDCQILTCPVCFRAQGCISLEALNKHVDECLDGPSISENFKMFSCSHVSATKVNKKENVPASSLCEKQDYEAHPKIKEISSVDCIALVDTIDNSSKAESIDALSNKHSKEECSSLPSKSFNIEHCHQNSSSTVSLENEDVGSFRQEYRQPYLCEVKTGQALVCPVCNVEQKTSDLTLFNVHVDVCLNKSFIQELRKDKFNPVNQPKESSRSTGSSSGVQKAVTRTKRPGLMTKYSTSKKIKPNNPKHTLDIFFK
# How it was run: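 Human Pol-kappa, dispensed at 10 nM, was preincubated with compounds for 15 min at room temperature. Reactions were started with primer/template substrate (50 nM final) carrying a TAMRA reporter strand and BHQ-2-quenched template, and fluorescence (ex 525/em 598 nm) was read at 0 and 10 min.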
# [16] = target: Flap endonuclease 1 (Homo sapiens) (UniProt P39748); assay: qHTS Assay for the Inhibitors of FEN1: Confirmatory Assay for Cherry-picked Compounds (AID 720498); details: FEN1 flap cleavage, TAMRA/BHQ2 fluorogenic DNA substrate; note: potency is the fitted concentration of half-maximal effect; nearly all actives have a fitted effect of over 60% in size
# Sequence of Flap endonuclease 1 (Homo sapiens) (P39748 whole entry, looked up): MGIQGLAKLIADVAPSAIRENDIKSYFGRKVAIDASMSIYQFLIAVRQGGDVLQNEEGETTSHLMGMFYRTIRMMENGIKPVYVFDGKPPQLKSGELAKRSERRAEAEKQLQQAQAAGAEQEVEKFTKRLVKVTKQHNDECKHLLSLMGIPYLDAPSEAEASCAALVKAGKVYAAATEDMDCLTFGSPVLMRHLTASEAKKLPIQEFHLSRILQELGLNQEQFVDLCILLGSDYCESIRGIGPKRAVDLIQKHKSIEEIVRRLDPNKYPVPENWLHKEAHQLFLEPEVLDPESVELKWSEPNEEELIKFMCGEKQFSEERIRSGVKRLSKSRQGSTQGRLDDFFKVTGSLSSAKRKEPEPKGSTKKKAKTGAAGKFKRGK
# How it was run: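 Human FEN1 (10 nM reagent) was preincubated with compounds for 15 min at room temperature, then 50 nM final double-flap DNA substrate (5'-TAMRA flap, BHQ-2 quencher strand) was added. Fluorescence (ex 525/em 598 nm) was read at 0 and 15 min.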
compound,measurement,setting,value
COc1ccccc1C(=O)Nc1nc(-c2ccccc2)cs1,Potency,[1],10.9 µM (active)
same,Potency,[2],inactive
Cc1nc(NC2CCCCC2)c2nc(-c3ccccc3)n(CC3CCN(C)CC3)c2n1,Potency,[3],inactive
same,Potency,[2],inactive
O=C([C@@H](Cc1ccc(O[S+](=O)([O-])c2cccnc2)cc1)N[S+](=O)([O-])c1cccc2cccnc12)N1CCN(c2ccccc2)CC1,remaining parasite growth % (stronger effect = lower value),[4],-1.01%
same,"activity, percent of control",[5],0.464%
same,"remaining proliferation (% of control), lower = more inhibition",[6],0.336%
same,Potency,[2],inactive
COc1cccc(CN2CCN(C(=O)c3ccc(-c4ccccc4)cc3)CC2)c1,Potency,[7],inactive
same,Potency,[8],inactive
O=C([C@H](Cc1ccc(O[S+](=O)([O-])c2cccnc2)cc1)N[S+](=O)([O-])c1cccc2cnccc12)N1CCN(c2ccccc2)CC1,remaining parasite growth % (stronger effect = lower value),[4],0.0541%
same,"activity, percent of control",[5],4.11%
same,"remaining proliferation (% of control), lower = more inhibition",[6],0.563%
same,Potency,[2],inactive
Cc1nc(NCc2ccccc2)c2nc(-c3ccccc3)n(CCN3CCOCC3)c2n1,Potency,[3],0.631 µM (active)
same,Potency,[9],inactive
same,Potency,[2],inactive
O=C(Nc1ncccn1)c1ccc([N+](=O)[O-])o1,Potency,[7],inactive
N[C@@H](Cc1ccc(OS(=O)(=O)c2cccnc2)cc1)C(=O)N1CCN(c2ccccc2)CC1,remaining parasite growth % (stronger effect = lower value),[4],41.2%
same,"activity, percent of control",[5],15.1%
same,"remaining proliferation (% of control), lower = more inhibition",[6],27.8%
same,Potency,[2],inactive
Cc1ccc(-n2c(C)cc(/C=N/NC(=O)c3ccncc3)c2C)cc1C,Potency,[7],inactive
same,Potency,[8],inactive
same,max response,[10],2.93% (inactive)
O=C(NCCN1CCCC1)[C@H](Cc1ccc(OS(=O)(=O)c2cccc3cnccc23)cc1)NS(=O)(=O)c1cccc2cnccc12,remaining parasite growth % (stronger effect = lower value),[4],0.578%
same,"activity, percent of control",[5],49.2%
same,"remaining proliferation (% of control), lower = more inhibition",[6],1.37%
same,Potency,[2],inactive
O=C(O)/C=C/C(=O)Nc1ccc(OC(F)(F)Cl)cc1,Potency,[7],inactive
same,Potency,[8],inactive
same,max response,[10],5.17% (inactive)
CC(C)(C)OC(=O)N[C@@H](Cc1ccc(OS(=O)(=O)c2cccc3cnccc23)cc1)C(=O)N1CCCN(C(=O)OC(C)(C)C)CC1,"parasite growth, % of DMSO control",[11],5.32%
same,"parasite growth remaining, % of DMSO control (lower = more inhibition)",[12],7.99%
same,"parasite growth, % of control (lower = inhibition)",[13],34.3%
same,"growth, % of control",[14],7.55%
same,Potency,[2],inactive
COc1ccc(C2=Nn3c(nnc3-c3ccccc3OC)SC2)cc1OC1CCCC1,Potency,[15],4.23 µM (active)
same,Potency,[2],inactive
O=C(c1ccccc1)N1CCN(Cc2cccc(Oc3ccccc3)c2)CC1,Potency,[7],inactive
COc1c2c(c(C(=O)/C=C/C(C)=C/c3ccccc3)c3c1OCO3)CCN(C)C2,Potency,[7],inactive
Cc1ccc(S(=O)(=O)Nc2ccccc2C(=O)Nc2ncc(-c3ccccc3)s2)cc1,Potency,[1],1.93 µM (active)
same,Potency,[2],inactive
Cc1ccc(S(=O)(=O)Nc2ccc(C)cc2C(=O)Nc2nc(-c3ccccc3)cs2)cc1,Potency,[1],1.93 µM (active)
same,Potency,[2],inactive
CC(C)(C)OC(=O)N[C@@H](Cc1ccc(O[S+](=O)([O-])c2cccc3cnccc23)cc1)C(=O)N1CCN(Cc2ccccc2)CC1,"parasite growth, % of DMSO control",[11],5.32%
same,"parasite growth remaining, % of DMSO control (lower = more inhibition)",[12],7.86%
same,"parasite growth, % of control (lower = inhibition)",[13],22.5%
same,"growth, % of control",[14],10.3%
same,Potency,[2],inactive
CC(C)(C)OC(=O)N[C@@H](Cc1ccc(O[S+](=O)([O-])c2cccnc2)cc1)C(=O)N1CCN(c2ccccc2)CC1,remaining parasite growth % (stronger effect = lower value),[4],-0.793%
same,"activity, percent of control",[5],0.682%
same,"remaining proliferation (% of control), lower = more inhibition",[6],-0.169%
same,Potency,[2],inactive
COc1cc(CN2CCN(C(=O)c3ccc(-c4ccccc4)cc3)CC2)cc(OC)c1OC,Potency,[7],inactive
same,Potency,[8],inactive
COc1ccc(-c2ccc3ncnc(NCc4cccs4)c3c2)cc1OC,Potency,[16],37.9 µM (active)
same,Potency,[2],inactive
CN1CCN(C(=O)[C@H](Cc2ccc(O[S+](=O)([O-])c3cccc4cnccc34)cc2)N[S+](=O)([O-])c2cccc3cnccc23)CC1,remaining parasite growth % (stronger effect = lower value),[4],10.3%
same,"activity, percent of control",[5],9.98%
same,"remaining proliferation (% of control), lower = more inhibition",[6],5.8%
same,Potency,[2],inactive
O=C(Nc1nc(-c2ccccc2)cs1)c1ccccc1Cl,Potency,[1],13.7 µM (active)
same,Potency,[2],inactive
Cc1ccc(S(=O)(=O)Nc2ccccc2C(=O)Nc2nc(-c3ccccc3)c(C)s2)cc1,Potency,[1],1.93 µM (active)
same,Potency,[2],inactive
COc1cc(OC)cc(C(=O)N2CCN(Cc3ccccc3C(F)(F)F)CC2)c1,Potency,[7],inactive
same,Potency,[8],inactive
COc1cc2c(cc1OC)[C@H](C)N(CC1C(=O)O[C@@H]3C[C@@]4(C)CCC[C@H](C)[C@@]45OC5[C@H]13)CC2 (stereo partly drawn),Potency,[7],35.5 µM (active)
CC(C)Oc1ccccc1C(=O)Nc1nc(-c2ccccc2)cs1,Potency,[1],17.2 µM (active)
same,Potency,[2],inactive
O=C(Nc1ccc(-c2ccccc2)cc1)[C@H](Cc1ccc(O[S+](=O)([O-])c2cccc3cnccc23)cc1)N[S+](=O)([O-])c1cccc2cnccc12,"parasite growth, % of DMSO control",[11],5.02%
same,"parasite growth remaining, % of DMSO control (lower = more inhibition)",[12],10.4%
same,"parasite growth, % of control (lower = inhibition)",[13],17.5%
same,"growth, % of control",[14],6.38%
same,Potency,[2],inactive
CC(C)(C)c1cc(O)c(CN)c(C(C)(C)C)c1,remaining parasite growth % (stronger effect = lower value),[4],-0.824%
same,"activity, percent of control",[5],0.498%
same,"remaining proliferation (% of control), lower = more inhibition",[6],-0.148%
same,"parasite growth, % of DMSO control",[11],6.1%
same,"parasite growth remaining, % of DMSO control (lower = more inhibition)",[12],7.28%
same,"parasite growth, % of control (lower = inhibition)",[13],19.6%
same,"growth, % of control",[14],4.33%
same,Potency,[2],inactive
N[C@@H](Cc1ccc(O[S+](=O)([O-])c2cccc3cccnc23)cc1)C(=O)N1CCN(c2ccccc2)CC1,remaining parasite growth % (stronger effect = lower value),[4],0.473%
same,"activity, percent of control",[5],1%
same,"remaining proliferation (% of control), lower = more inhibition",[6],0.538%
same,Potency,[2],inactive
